Measurements as given in article PMC7862700, “An all-to-all approach to the identification of sequence-specific readers for epigenetic DNA modifications on cytosine”.

What was measured:
Assay in all cases: DAPPL (digital affinity profiling via proximity ligation, sequencing); 10 mM Tris-HCl pH 7.5, 50 mM NaCl, 1 mM DTT, 4% glycerol, room temperature, 30 min; GST-TFs on glutathione beads, 16-mer random dsDNA library, 0.1% formaldehyde crosslink after washing; high values mean tight binding
[1] = molecular target: T1, FEV (Homo sapiens, UniProt Q99581 1-238); details: protein: recombinant; tags: N-terminal GST; dsDNA, one strand shown
T1 sequence: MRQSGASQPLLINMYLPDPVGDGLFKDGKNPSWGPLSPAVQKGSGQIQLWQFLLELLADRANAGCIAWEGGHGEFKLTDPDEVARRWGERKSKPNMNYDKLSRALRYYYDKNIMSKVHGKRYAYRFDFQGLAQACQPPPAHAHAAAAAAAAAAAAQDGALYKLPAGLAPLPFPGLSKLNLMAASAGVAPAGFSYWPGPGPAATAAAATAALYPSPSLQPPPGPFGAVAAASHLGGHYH
How it was run: (§1)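 Sequencing on an Illumina NextSeq500 followed washing, crosslinking with 0.1% formaldehyde, proximity ligation (BsaI/T4 ligase, 1 h, 37 °C) and PCR amplification of pools that had been incubated for 30 min at room temperature with 200 nmole of a random double-stranded 16-mer DNA library in Tris/NaCl/DTT/glycerol buffer. Each pool held DNA-barcoded human transcription factors, expressed in yeast as GST fusions and captured on glutathione beads, plus a tag-only sample. Binding signal is a hexamer's read frequency for a factor divided by its frequency in the tag-only sample.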

[2] = molecular target: ETV5 (Homo sapiens, UniProt P41161 1-510); details: protein: recombinant; tags: N-terminal GST; dsDNA, one strand shown
Sequence of ETV5 (P41161 whole entry): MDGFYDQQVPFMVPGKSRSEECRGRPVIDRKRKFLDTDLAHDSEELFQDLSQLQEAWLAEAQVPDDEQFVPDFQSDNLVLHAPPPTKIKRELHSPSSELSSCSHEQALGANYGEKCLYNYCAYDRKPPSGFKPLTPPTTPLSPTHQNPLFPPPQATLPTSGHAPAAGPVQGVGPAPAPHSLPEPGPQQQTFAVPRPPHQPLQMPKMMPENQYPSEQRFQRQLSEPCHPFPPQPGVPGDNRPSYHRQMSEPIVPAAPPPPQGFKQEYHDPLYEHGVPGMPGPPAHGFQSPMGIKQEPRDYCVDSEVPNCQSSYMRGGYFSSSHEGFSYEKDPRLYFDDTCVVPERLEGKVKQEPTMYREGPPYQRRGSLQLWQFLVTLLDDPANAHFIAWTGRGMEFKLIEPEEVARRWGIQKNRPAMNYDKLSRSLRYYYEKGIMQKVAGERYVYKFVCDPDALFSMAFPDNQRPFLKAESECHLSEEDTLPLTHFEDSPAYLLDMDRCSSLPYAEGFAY
How it was run: as §1

[3] = molecular target: HSF1 (Homo sapiens, UniProt Q00613 1-529); details: protein: recombinant; tags: N-terminal GST; chain copies: 3; dsDNA, one strand shown
Sequence of HSF1 (Q00613 whole entry): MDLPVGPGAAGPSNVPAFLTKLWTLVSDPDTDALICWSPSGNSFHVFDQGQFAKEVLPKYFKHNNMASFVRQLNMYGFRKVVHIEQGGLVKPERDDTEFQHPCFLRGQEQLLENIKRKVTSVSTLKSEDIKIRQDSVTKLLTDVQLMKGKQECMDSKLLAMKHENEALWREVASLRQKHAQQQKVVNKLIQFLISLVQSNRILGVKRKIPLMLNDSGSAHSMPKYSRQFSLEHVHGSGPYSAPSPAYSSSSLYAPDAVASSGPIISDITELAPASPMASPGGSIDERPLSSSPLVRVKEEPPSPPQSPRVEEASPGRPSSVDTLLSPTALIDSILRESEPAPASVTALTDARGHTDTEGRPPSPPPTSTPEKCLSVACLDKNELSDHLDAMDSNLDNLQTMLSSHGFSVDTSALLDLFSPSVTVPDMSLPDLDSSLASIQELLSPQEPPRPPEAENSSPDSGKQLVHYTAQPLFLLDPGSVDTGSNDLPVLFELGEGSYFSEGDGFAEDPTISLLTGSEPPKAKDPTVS
How it was run: as §1

[4] = molecular target: T2, SPIC (Homo sapiens, UniProt Q8N5J4 1-248); details: protein: recombinant; tags: N-terminal GST; dsDNA, one strand shown
T2 sequence: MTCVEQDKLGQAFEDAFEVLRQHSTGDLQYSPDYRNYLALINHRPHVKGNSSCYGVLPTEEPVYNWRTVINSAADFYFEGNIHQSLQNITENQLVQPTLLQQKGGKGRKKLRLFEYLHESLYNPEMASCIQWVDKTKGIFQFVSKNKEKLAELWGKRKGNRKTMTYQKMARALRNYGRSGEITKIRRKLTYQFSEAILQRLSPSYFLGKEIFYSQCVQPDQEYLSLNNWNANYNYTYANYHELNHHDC
How it was run: as §1

[5] = molecular target: ELF4 (Homo sapiens, UniProt Q99607 1-663); details: protein: recombinant; tags: N-terminal GST; dsDNA, one strand shown
Sequence of ELF4 (Q99607 whole entry): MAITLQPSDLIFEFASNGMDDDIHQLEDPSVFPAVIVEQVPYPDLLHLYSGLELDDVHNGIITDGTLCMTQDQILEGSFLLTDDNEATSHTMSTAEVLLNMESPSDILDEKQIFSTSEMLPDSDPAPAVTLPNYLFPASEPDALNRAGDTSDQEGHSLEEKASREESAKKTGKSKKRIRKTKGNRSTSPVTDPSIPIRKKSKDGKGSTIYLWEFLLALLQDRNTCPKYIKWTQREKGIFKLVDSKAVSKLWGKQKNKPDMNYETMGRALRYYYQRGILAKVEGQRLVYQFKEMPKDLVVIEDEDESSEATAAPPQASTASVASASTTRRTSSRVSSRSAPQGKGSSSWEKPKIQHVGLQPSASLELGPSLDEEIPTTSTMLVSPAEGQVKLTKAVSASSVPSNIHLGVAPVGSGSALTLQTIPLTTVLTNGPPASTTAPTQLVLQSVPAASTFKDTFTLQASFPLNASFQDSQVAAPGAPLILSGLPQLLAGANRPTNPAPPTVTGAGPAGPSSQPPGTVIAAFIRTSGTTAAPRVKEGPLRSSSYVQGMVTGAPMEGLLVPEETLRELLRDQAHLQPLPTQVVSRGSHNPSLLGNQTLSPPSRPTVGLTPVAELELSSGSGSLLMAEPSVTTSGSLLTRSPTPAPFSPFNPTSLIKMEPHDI
How it was run: as §1

[6] = molecular target: T3, ELK4 (Homo sapiens, UniProt P28324-2 1-405); details: protein: recombinant; tags: N-terminal GST; dsDNA, one strand shown
T3 sequence: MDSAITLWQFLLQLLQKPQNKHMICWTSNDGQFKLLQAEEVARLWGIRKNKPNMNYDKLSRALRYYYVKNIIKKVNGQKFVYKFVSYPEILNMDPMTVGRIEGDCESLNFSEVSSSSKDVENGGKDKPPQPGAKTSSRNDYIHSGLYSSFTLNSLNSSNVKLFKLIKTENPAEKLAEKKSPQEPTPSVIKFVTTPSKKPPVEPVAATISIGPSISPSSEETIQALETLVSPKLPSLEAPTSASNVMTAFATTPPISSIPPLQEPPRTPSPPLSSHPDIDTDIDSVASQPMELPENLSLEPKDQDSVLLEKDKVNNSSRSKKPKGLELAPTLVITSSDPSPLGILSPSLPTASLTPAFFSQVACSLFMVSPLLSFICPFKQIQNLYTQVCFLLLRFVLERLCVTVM
How it was run: as §1

[7] = molecular target: T4, ETV2 (Homo sapiens, UniProt O00321 1-342); details: protein: recombinant; tags: N-terminal GST; dsDNA, one strand shown
T4 sequence: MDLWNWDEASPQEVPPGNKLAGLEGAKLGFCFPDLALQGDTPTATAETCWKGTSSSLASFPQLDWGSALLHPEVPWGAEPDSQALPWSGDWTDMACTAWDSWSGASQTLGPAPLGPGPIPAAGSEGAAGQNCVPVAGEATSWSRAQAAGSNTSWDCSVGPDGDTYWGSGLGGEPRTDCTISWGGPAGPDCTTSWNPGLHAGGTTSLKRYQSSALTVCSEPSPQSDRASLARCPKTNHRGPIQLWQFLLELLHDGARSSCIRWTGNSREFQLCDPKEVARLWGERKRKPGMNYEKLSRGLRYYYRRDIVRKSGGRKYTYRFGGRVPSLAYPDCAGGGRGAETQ
How it was run: as §1

[8] = molecular target: T5, ELF3 (Homo sapiens, UniProt P78545 1-371); details: protein: recombinant; tags: N-terminal GST; dsDNA, one strand shown
T5 sequence: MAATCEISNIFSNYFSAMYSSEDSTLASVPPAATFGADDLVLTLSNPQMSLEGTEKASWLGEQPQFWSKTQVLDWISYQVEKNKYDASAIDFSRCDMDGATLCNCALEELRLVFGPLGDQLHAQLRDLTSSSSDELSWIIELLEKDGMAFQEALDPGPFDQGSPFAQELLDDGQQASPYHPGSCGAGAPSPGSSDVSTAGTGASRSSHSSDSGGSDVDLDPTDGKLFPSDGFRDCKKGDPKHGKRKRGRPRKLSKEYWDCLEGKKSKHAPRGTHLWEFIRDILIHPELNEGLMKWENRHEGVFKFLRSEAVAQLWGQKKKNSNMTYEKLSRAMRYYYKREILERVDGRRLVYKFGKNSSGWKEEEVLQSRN
How it was run: as §1

[9] = molecular target: CRX (Homo sapiens, UniProt O43186 1-299); details: protein: recombinant; tags: N-terminal GST; dsDNA, one strand shown
Sequence of CRX (O43186 whole entry): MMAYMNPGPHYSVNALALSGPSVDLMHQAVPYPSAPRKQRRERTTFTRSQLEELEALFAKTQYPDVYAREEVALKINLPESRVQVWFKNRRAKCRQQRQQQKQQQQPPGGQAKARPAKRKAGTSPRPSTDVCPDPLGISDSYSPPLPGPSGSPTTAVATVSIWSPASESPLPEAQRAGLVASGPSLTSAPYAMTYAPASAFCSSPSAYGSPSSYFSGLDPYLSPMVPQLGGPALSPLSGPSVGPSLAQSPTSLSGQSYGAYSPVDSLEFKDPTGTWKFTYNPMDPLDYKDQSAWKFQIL
How it was run: as §1

[10] = molecular target: ETV1 (Homo sapiens, UniProt P50549 1-477); details: protein: recombinant; tags: N-terminal GST; dsDNA, one strand shown
Sequence of ETV1 (P50549 whole entry): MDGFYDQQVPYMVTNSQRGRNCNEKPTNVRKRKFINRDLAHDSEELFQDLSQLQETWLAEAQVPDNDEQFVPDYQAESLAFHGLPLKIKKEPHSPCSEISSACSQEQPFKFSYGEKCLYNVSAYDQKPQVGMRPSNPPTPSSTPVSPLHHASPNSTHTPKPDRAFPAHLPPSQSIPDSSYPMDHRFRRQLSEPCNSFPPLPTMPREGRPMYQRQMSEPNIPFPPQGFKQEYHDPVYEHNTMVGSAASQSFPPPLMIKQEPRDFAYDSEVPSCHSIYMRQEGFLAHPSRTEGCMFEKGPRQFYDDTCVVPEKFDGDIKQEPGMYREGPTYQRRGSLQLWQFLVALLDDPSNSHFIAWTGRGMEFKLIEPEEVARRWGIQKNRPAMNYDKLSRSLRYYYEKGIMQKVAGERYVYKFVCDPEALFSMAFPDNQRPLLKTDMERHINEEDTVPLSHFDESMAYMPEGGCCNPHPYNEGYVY
How it was run: as §1

[11] = molecular target: T6, ERF (Homo sapiens, UniProt P50548 1-548); details: protein: recombinant; tags: N-terminal GST; dsDNA, one strand shown
T6 sequence: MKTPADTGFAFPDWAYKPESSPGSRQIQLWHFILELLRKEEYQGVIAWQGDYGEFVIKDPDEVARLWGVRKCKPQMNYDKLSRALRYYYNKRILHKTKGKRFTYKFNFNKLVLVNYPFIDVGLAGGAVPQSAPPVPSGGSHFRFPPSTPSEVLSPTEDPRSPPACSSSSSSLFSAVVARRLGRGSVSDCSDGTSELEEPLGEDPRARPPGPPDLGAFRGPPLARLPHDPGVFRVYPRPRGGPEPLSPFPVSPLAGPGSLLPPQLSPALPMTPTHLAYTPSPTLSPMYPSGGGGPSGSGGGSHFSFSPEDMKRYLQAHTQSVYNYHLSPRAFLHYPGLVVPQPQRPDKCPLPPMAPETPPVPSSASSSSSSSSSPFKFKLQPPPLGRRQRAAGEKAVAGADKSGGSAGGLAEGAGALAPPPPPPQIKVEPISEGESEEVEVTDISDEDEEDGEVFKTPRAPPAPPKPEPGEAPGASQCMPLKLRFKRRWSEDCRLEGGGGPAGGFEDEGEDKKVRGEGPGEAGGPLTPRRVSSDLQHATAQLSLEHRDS
How it was run: as §1

[12] = molecular target: T7, ETV3L (Homo sapiens, UniProt Q6ZN32 1-361); details: protein: recombinant; tags: N-terminal GST; dsDNA, one strand shown
T7 sequence: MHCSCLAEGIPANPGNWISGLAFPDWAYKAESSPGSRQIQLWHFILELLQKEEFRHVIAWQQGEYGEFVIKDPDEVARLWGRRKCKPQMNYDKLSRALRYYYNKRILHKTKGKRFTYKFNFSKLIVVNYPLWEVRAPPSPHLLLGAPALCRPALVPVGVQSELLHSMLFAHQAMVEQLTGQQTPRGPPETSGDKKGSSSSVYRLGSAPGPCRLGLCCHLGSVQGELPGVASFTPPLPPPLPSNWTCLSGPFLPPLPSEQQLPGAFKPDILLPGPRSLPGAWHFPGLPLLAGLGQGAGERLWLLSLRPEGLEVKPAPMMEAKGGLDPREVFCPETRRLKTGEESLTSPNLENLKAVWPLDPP
How it was run: as §1

[13] = molecular target: T8, ETS2 (Homo sapiens, UniProt P15036 1-469); details: protein: recombinant; tags: N-terminal GST; dsDNA, one strand shown
T8 sequence: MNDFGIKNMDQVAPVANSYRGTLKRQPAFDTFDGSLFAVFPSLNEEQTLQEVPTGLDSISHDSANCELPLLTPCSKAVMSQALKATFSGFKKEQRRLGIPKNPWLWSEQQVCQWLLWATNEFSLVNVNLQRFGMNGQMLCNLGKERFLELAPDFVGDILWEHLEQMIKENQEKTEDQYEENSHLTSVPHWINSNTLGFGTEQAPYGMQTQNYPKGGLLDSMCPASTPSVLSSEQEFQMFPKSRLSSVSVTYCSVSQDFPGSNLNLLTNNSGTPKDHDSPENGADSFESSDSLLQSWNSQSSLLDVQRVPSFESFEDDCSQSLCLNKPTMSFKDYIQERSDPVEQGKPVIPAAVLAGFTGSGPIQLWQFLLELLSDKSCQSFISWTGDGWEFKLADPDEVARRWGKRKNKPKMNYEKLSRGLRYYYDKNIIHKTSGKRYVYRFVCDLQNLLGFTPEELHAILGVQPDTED
How it was run: as §1

[14] = molecular target: T9, SPDEF (Homo sapiens, UniProt O95238 1-335); details: protein: recombinant; tags: N-terminal GST; dsDNA, one strand shown
T9 sequence: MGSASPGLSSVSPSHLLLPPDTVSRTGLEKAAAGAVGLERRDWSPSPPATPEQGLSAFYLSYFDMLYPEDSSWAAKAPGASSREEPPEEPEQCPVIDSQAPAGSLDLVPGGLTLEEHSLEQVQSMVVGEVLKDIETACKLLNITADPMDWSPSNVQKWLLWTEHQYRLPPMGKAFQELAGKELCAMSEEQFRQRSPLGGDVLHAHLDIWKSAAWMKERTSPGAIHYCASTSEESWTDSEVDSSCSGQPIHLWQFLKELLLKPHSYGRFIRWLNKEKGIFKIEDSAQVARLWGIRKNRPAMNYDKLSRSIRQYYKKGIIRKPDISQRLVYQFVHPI
How it was run: as §1

[15] = molecular target: T10, ETV7 (Homo sapiens, UniProt Q9Y603 1-341); details: protein: recombinant; tags: N-terminal GST; dsDNA, one strand shown
T10 sequence: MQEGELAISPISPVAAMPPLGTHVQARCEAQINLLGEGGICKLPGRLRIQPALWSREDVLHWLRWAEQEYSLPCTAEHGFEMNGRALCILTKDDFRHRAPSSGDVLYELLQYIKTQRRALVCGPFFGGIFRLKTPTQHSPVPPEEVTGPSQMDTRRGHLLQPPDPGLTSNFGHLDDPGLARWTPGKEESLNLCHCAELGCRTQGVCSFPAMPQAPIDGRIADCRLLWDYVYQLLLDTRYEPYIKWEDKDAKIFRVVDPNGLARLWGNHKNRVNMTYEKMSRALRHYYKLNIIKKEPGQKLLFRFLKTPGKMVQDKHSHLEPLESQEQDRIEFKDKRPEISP
How it was run: as §1

[16] = molecular target: T11, ELF5 (Homo sapiens, UniProt Q9UKW6-2 1-255); details: protein: recombinant; tags: N-terminal GST; dsDNA, one strand shown
T11 sequence: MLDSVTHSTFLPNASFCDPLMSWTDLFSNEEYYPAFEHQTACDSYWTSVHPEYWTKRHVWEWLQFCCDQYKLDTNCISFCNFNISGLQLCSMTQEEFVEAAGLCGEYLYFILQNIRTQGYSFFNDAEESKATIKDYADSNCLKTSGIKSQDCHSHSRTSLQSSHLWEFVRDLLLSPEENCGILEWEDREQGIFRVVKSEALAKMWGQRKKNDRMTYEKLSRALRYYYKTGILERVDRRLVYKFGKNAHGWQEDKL
How it was run: as §1

[17] = molecular target: T12, ETV3 (Homo sapiens, UniProt P41162-2 1-143); details: protein: recombinant; tags: N-terminal GST; dsDNA, one strand shown
T12 sequence: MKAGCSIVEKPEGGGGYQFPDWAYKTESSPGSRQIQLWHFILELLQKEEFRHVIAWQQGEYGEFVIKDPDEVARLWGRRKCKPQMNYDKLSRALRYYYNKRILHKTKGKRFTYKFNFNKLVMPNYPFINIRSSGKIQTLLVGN
How it was run: as §1

[18] = molecular target: ETV6 (Homo sapiens, UniProt P41212 1-452); details: protein: recombinant; tags: N-terminal GST; dsDNA, one strand shown
Sequence of ETV6 (P41212 whole entry): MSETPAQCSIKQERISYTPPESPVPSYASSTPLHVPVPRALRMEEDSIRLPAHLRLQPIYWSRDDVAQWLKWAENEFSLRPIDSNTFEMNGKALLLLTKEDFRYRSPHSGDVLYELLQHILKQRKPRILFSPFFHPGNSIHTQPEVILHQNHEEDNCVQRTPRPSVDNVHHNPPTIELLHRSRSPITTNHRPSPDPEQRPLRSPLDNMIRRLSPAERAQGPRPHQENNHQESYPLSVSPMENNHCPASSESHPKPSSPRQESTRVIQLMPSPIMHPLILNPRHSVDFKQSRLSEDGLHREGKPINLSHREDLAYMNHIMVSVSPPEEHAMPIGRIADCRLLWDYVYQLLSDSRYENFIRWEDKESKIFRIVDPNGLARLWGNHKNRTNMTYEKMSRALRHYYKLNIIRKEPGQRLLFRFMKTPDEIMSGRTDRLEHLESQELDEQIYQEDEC
How it was run: as §1

With TCACTG the binding signal [1] was 1.22 fold enrichment (6-mer frequency, TF over GST control), the binding signal [2] was 1.15 fold enrichment (6-mer frequency, TF over GST control) and the binding signal [3] was 1.15 fold enrichment (6-mer frequency, TF over GST control). For the same sequence, the binding signal [4] was 1.24 fold enrichment (6-mer frequency, TF over GST control), the binding signal [5] was 1.17 fold enrichment (6-mer frequency, TF over GST control) and the binding signal [6] was 1.14 fold enrichment (6-mer frequency, TF over GST control). The binding signal [7] was 1.15 fold enrichment (6-mer frequency, TF over GST control), the binding signal [8] was 1.48 fold enrichment (6-mer frequency, TF over GST control) and the binding signal [9] was 1.09 fold enrichment (6-mer frequency, TF over GST control). For the same sequence, the binding signal [10] was 1.21 fold enrichment (6-mer frequency, TF over GST control), the binding signal [11] was 1.17 fold enrichment (6-mer frequency, TF over GST control) and the binding signal [12] was 1.4 fold enrichment (6-mer frequency, TF over GST control). For the same sequence, the binding signal [13] was 1.28 fold enrichment (6-mer frequency, TF over GST control), the binding signal [14] was 1.16 fold enrichment (6-mer frequency, TF over GST control) and the binding signal [15] was 1.3 fold enrichment (6-mer frequency, TF over GST control). The binding signal [16] was 1.17 fold enrichment (6-mer frequency, TF over GST control), the binding signal [17] was 1.16 fold enrichment (6-mer frequency, TF over GST control) and the binding signal [18] was 1.2 fold enrichment (6-mer frequency, TF over GST control).
